Screening data (PubChem)
Luciferase inh: firefly luciferase inhibition; actives 2.2% (n = 72,000); Potency, µM (top dose mostly 57.1 µM), for inactives: at the top dose activity change, negative = inhibition, hits mostly inhibitors; purified firefly luciferase, luminescence, 8 min; also: % is scaled to controls: 0 for no effect and ±100 for the full control effect; nearly all actives have a fitted effect of over 40% in size
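Titration-based qHTS; buffer 50 mM imidazole pH 7.2, 50 mM KCl, 7 mM MgCl2, 10 uM ATP, 0.01% Tween 20, 0.05% BSA; luciferase/luciferin detector mix added after compound; 8 min, ambient; luminescence.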
Tau filament bind: tau filament binding; actives 2% (n = 71,000); Potency, µM (doses to about 57.1 µM), for the others: at the top dose activity change, negative = inhibition; recombinant tau filaments, thioflavin S fluorescence, 15 h; filaments grown with octadecylsulfate alongside compound;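 also: % is scaled to controls: 0 for no effect and ±100 for the full control effect; actives lower thioflavin S fluorescence by blocking filaments or displacing dye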
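Thioflavine S fluorescence (ex 450, em 510 nm) reports filaments formed from 1 uM human tau plus 30 uM ODS over 15 h at 37 C (10 mM HEPES pH 7.4, 100 mM NaCl, 5 mM DTT); compounds displacing dye or blocking filaments lower signal.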
HEK293 cAMP cs: counter-screen for TSHR agonists: cAMP increase in parental HEK293; parental HEK293 CNG cAMP sensor, membrane potential fluorescence; Potency, µM (highest dose often 57.1 µM), inactives show at the top dose activation, usual class: activators; actives 2.5% (n = 73,000); also: % of control where 0% means no effect; nearly all actives have a fitted effect of over 55% in size
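Parental HEK 293 cells stably expressing a cAMP-gated CNG channel were loaded with membrane potential dye containing 100 uM RO 20-1724 for 60 min. Compound added for 30 min; depolarization read as fluorescence intensity at 590 nm.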
PK Bst: alters activity of Bacillus stearothermophilus pyruvate kinase. AID 361. actives 1.2% (n = 51,000). purified pyruvate kinase, luminescence ATP production; ribose 5-phosphate activator present at AC10. Potency, µM; in the data active = potency below about 11 µM; inconclusive = mostly about 12 µM to 25 µM;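 the screen sought inhibitors and activators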;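 also: scaled between full activation by ribose 5 phosphate and full inhibition by luteolin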
TSHR ag: activates the human thyroid stimulating hormone receptor; P16473; actives 0.48% (n = 73,000); Potency, µM (doses to about 57.1 µM), without a hit: at the top dose activation, actives largely listed as activators; AID 926; HEK293-CNG-TSHR cells (CNG channel as cAMP sensor), membrane potential dye, cAMP; active = well fitted activation curve with a large enough effect in the main read-out, with a control signal flat, not every such curve was filed as active; inconclusive = small, poorly fitted or top-dose-only effect, or a change in a side signal; inactive = no such curve, though single readings can be large or run the other way; % of control where 0% means no effect;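 also: the control signal comes from parental cells without the receptor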
Target sequence (P16473 whole entry, looked up): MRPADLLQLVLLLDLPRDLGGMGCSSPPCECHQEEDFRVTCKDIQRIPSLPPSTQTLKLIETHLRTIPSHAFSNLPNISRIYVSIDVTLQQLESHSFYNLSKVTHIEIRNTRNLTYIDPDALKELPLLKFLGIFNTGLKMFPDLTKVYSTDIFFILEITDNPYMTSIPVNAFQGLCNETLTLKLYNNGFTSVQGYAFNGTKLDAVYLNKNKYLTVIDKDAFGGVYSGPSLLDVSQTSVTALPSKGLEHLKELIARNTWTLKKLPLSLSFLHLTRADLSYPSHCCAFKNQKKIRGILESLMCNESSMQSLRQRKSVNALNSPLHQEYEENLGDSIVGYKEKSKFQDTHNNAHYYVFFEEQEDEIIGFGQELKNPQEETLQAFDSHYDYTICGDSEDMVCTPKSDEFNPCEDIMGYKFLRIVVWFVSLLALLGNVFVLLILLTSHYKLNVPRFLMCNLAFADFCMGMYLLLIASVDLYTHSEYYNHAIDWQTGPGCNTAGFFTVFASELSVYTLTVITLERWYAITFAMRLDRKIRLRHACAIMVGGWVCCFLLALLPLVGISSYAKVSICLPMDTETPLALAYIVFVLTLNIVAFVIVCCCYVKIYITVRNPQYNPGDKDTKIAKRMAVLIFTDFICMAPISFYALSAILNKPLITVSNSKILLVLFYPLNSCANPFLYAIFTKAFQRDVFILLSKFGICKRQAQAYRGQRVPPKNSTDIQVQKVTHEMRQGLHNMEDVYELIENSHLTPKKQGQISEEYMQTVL
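cAMP rise detected as CNG-channel membrane depolarization by fluorescent dye (emission 590 nm), 30 min after compound, following 60 min dye loading containing 100 uM RO 20-1724 at room temperature. Cells: TSHR/CNG HEK 293, with parental CNG HEK 293 as control.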
ERK AVP block: blocks ERK signaling stimulated by vasopressin | HEK293-V1b, vasopressin-stimulated pERK AlphaScreen | actives 0.99% (n = 72,000) | Potency, µM (highest dose often 57.5 µM), for inactives: at the highest dose activity, negative = inhibition, actives largely listed as inhibitors; also: % is scaled to controls: 0 for no effect and ±100 for the full control effect; nearly all actives have a fitted effect of over 55% in size
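HEK293 cells stably expressing V1b receptor, preincubated 30 min at 37 °C with compound, then stimulated 5 min with 25 nM vasopressin. Phospho-ERK by AlphaScreen SureFire after 5 h RT; normalized to DMSO and vasopressin; AC50 by Hill fit.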
Starred values were filed as active, the others as inactive; [ ] = dose if it differs, or a comment. In the library only some 7.2% were active in any assay of this set; here they are far more common. Unless noted, calls follow the shape of the dose curve; as a rule, active = well fitted curve in the direction sought with a large enough effect; inconclusive = small, poorly fitted or top-dose-only effect, or another doubt; inactive = no such curve, though single readings can be large; an effect the other way counts as inactive or inconclusive. Potency is read from the fitted curve at half-maximal effect.

Results for O=C(c1cnn2c(C(F)(F)F)cc(-c3ccc4c(c3)OCO4)nc12)N1CCCCC1 ?
Luciferase inh: 3.6%; Tau filament bind: -2.2%; HEK293 cAMP cs: 20µM*; PK Bst: >57; TSHR ag: inconclusive; ERK AVP block: -16.1%

What do the screens show for `Cn1c(NCc2ccco2)nc2c1c(=O)n(Cc1ccc(Cl)c(Cl)c1)c(=O)n2C`?
Luciferase inh: 1.6%[25.5 µM]; PK Bst: 1.87*

Results for c1cn(-c2ccnc(-c3ccc4c(c3)OCO4)n2)cn1 ?
Luciferase inh: 1.5%[2.29 µM]; Tau filament bind: 9.1%; HEK293 cAMP cs: -13.3%; TSHR ag: 4.8%; ERK AVP block: 20µM*

How did CCN1C(=O)N[C@@H](c2ccccc2)C1=O do in these assays?
Luciferase inh: 3.1%[25.5 µM]; Tau filament bind: 9.0%[25.6 µM]; HEK293 cAMP cs: -0.2%[25.6 µM]; TSHR ag: 13.1%[25.6 µM]; ERK AVP block: -4.6%[25.7 µM]

How did NCCCCCCCCCCN do in these assays?
Luciferase inh: -0.4%; Tau filament bind: -1.1%; HEK293 cAMP cs: inconclusive; TSHR ag: inconclusive; ERK AVP block: -6.5%

Results for CCOC(=O)COn1c(=O)c(-c2ccc(OC)c(OC)c2)[n+]([O-])c2ccccc21 ?
Luciferase inh: -2.3%[25.5 µM]; PK Bst: >25.6

Results for Cc1cc2ccc(OC(=O)c3ccc(N=C(N)N)cc3)cc2oc1=O ?
Luciferase inh: 1.6%[11.4 µM]; Tau filament bind: -1.8%[11.4 µM]; HEK293 cAMP cs: -6.3%[11.4 µM]; TSHR ag: -0.7%[11.4 µM]; ERK AVP block: 1.8%[11.5 µM]

How did Nc1ccccc1C(=O)/C=C\c1ccc2c(c1)OCO2 do in these assays?
Luciferase inh: 3.16µM*; HEK293 cAMP cs: 24.1%[11.4 µM]; TSHR ag: 3.5%[11.4 µM]; ERK AVP block: 13.6%[11.5 µM]

How did CCOC(=O)c1cccc(NC(=O)c2cnc3ccccc3n2)c1 do in these assays?
Luciferase inh: -4.7%; Tau filament bind: 25.1µM*; HEK293 cAMP cs: -20.4%; TSHR ag: -16.7%; ERK AVP block: 5.5%

Results for CCCCNC(=O)C(c1ccc(OCC(=O)OC)c(C(=O)OC)c1)N(Cc1ccccn1)C(=O)CCCCCN1C(=O)NC(c2ccc(-c3ccccc3)cc2)C(C(=O)OCc2ccccc2)=C1C (stereo not given) ?
Tau filament bind: 76.8%; HEK293 cAMP cs: inconclusive; TSHR ag: inconclusive; ERK AVP block: -25.6%

What do the screens show for `Cc1cccc(NC(=O)c2cc(-c3ccco3)nc3ccccc23)n1`?
Luciferase inh: -5.0%; Tau filament bind: 62.8%; HEK293 cAMP cs: 25.1µM*; PK Bst: >57; TSHR ag: inconclusive; ERK AVP block: -11.6%

What do the screens show for `CCOC(=O)c1[nH]c2cc3c(cc2c1NC(=O)CN1CC(C)CC(C)C1)OCO3` (stereo not given)?
Luciferase inh: -0.7%[25.5 µM]; PK Bst: 3.49*

What do the screens show for `COc1ccc2c(c1)OCc1c-2oc2cc(OC)ccc12`?
ERK AVP block: -12.4%

Results for O=C(Nc1cccc(-c2cnc3ccccc3n2)c1)c1ccco1 ?
Luciferase inh: -9.8%; Tau filament bind: 31.6µM*; HEK293 cAMP cs: 4.1%; PK Bst: inconclusive; TSHR ag: 7.9%; ERK AVP block: inconclusive

How did CC(=O)C(C)Oc1ccc2c3c(c(=O)oc2c1)CCCCC3 (stereo not given) do in these assays?
Luciferase inh: -29.8%; Tau filament bind: 2.5%; HEK293 cAMP cs: 15.8%; TSHR ag: 25.1µM*; ERK AVP block: -8.4%

What do the screens show for `O=C(Oc1ccccc1)N1CCC2(CCCN(c3ccccn3)C2)CC1`?
Luciferase inh: -0.5%[11.4 µM]; Tau filament bind: -10.4%; HEK293 cAMP cs: 20µM*; TSHR ag: inconclusive; ERK AVP block: 4.0%

Results for CC(=O)N1CCC2(CC1)CN(c1ccccc1)C2 ?
Luciferase inh: 0.0%[11.4 µM]; Tau filament bind: 7.0%; HEK293 cAMP cs: 11.3%; TSHR ag: 0.4%; ERK AVP block: 22.3%

How did CN1C(=O)Cn2c1nc1ccccc12 do in these assays?
Luciferase inh: -0.6%; Tau filament bind: 0.9%; HEK293 cAMP cs: 20µM*; PK Bst: >57; TSHR ag: inconclusive; ERK AVP block: -3.7%

What do the screens show for `C=CCOC(=O)c1sc(N2C(=O)c3oc4ccccc4c(=O)c3C2c2ccco2)nc1C` (stereo not given)?
Luciferase inh: -7.9%; Tau filament bind: 10µM*; HEK293 cAMP cs: 1.1%; TSHR ag: -4.3%; ERK AVP block: -1.5%

Results for Cc1ccc2cc3cc(C(=O)N(C)C4CCCCC4)oc3nc2c1 ?
Luciferase inh: -20.0%; Tau filament bind: 5.9%; HEK293 cAMP cs: 21.6%; PK Bst: >57; TSHR ag: 14.2%; ERK AVP block: 4.0%

How did Cc1cc(NC(=O)c2ccco2)ncc1NC(=O)CCc1ccccc1 do in these assays?
Luciferase inh: -6.6%; Tau filament bind: 10.2%; HEK293 cAMP cs: -6.8%; PK Bst: >57; TSHR ag: 11.3%; ERK AVP block: -15.7%

What do the screens show for `COc1ccc(-c2oc3c(CC=C(C)C)c(O[C@H]4OC(CO)C(O)C(O)C4O)cc(O)c3c(=O)c2O[C@@H]2OC(C)C(O)C(O)C2O)cc1` (stereo not given in full)?
ERK AVP block: -11.4%

What do the screens show for `O=C(C1CCCCC1)N(Cc1ccccc1)c1ccccn1`?
Luciferase inh: 0.0%; Tau filament bind: -0.9%; HEK293 cAMP cs: 14.4%; PK Bst: >57; TSHR ag: 16.0%; ERK AVP block: -8.5%

What do the screens show for `CCOC(=O)c1c(NC(=O)CSc2nc3cccnc3n2C)sc(C(C)=O)c1C`?
Luciferase inh: 0.2%; Tau filament bind: 0.6%; HEK293 cAMP cs: inconclusive; PK Bst: >57; TSHR ag: inconclusive; ERK AVP block: -27.8%

How did Cc1nc(Nc2nc(-c3ccccc3)cc(=O)[nH]2)nc2ccccc12 do in these assays?
Luciferase inh: 10µM*; Tau filament bind: 102.6%; HEK293 cAMP cs: 27.0%; PK Bst: 5.14*; TSHR ag: 3.6%; ERK AVP block: inconclusive

How did CC(C)CN(C(=O)c1ccc(=O)n(C)n1)c1nc2ccccc2s1 do in these assays?
Luciferase inh: 1.0%; Tau filament bind: 25.1µM*; HEK293 cAMP cs: 22.7%; PK Bst: >57; TSHR ag: 12.0%; ERK AVP block: -3.5%

What do the screens show for `N#CCSc1nnc(COc2cccc3ccccc23)n1-c1ccccc1`?
Luciferase inh: -2.2%; Tau filament bind: 290.6%; HEK293 cAMP cs: 12.6µM*; PK Bst: >57; TSHR ag: inconclusive; ERK AVP block: -11.3%

What do the screens show for `Cn1c(=O)c2c(nc(NCc3ccco3)n2Cc2ccc(Cl)cc2Cl)n(C)c1=O`?
Luciferase inh: 0.7%[25.5 µM]; PK Bst: >25.6
